Measurements as given in PubChem BioAssay (NCATS).
Results filed as inconclusive are left out. Unmarked numbers belong to inactive results. Active and inactive are the calls of the source. Calls come from the whole dose curve; as a rule, active = well fitted inhibition curve with a large enough effect; inconclusive = small, poorly fitted or top-dose-only effect; inactive = flat fitted curve, though single readings scatter.

Tested on: astro (control astrocytes)
Assay: Drug repurposing screens with cells derived from glioblastoma tumor samples (AID 1345199); note: nearly all actives have a fitted effect of over 40% in size
Conditions: viability, ATP luminescence, 48 h; series mostly up to 45.9 µM; activity, negative = cell killing: at the top concentration
Description: CD133+ cells were isolated from GBM patient biopsies and cultured as neurospheres. Neurospheres from four patients were used to screen the NCATS pharmaceutical collection (NPC) library of approved drugs and bioactive compounds. […] The neurospheres were incubated with drugs for 48 hours in 1536-well format, then assayed with an ATP content cell viability assay. […] These hits were cherry picked to confirm activity in the four original GBM lines screened plus three other slower growing GMB lines (unable to yield enough cells for a full primary screen). Variable activities of the confirmed primary hits in the different GBM patient lines were observed. The patient line 206 responded to the greatest number of compounds and line 923 responded to the least amount of active compounds.
% is set by controls: 0 for no effect and ±100 for the full control effect; potency is the fitted concentration of half-maximal effect.

| SMILES | activity, negative = cell killing | Potency |
| --- | --- | --- |
| CCOC(=O)[C@H](CCc1ccccc1)N[C@@H](C)C(=O)N1[C@H](C(=O)O)C[C@@H]2CCC[C@@H]21 | 0.713% |  |
| O=C(O)CCNC(=O)c1ccccc1 | -12.6% |  |
| CN1CCN(c2cc3c(cc2F)c(=O)c(C(=O)O)cn3-c2ccc(F)cc2)CC1 | -12.4% |  |
| CCOc1ccc(NC(C)=O)cc1 | -12.3% |  |
| CCCN(CCC)S(=O)(=O)c1ccc(C(=O)O)cc1 | -10.5% |  |
| CCNC(=O)/C=C/c1cccc(Br)c1 | -3.15% |  |
| CCN(CC)CCNC(=O)c1cc(Br)c(N)cc1OC | -22% |  |
| CC[N+](C)(CC)CCOC(=O)C(O)(c1ccccc1)C1CCCCC1 (stereo not given) | -9.63% |  |
| CCN(CC)CCOC(=O)C1(c2ccccc2)CCCC1 | -9.24% |  |
| CCCCc1cc2ccccc2c(OCCN(C)C)n1 | -25.6% [at 21.2 µM] |  |
| CN1CCN(CCC(=O)N2c3ccccc3Sc3ccc(C(F)(F)F)cc32)CC1 | -29.8% |  |
| CCC(Cc1c(I)cc(I)c(N)c1I)C(=O)O (stereo not given) | -12.3% [at 21.2 µM] |  |
| Oc1ccc(Cl)cc1Cc1cc(Cl)ccc1O |  | 11.2 µM (active) |
| Cc1cc(C)cc(OCC2CNC(=O)O2)c1 (stereo not given) | -8.89% |  |
| Cc1cc2c(OCC(CNC(C)(C)C)OC(=O)c3ccccc3)cccc2[nH]1 (stereo not given) | -24.5% |  |
| NC(=O)c1ccccc1O | -12.5% |  |
| COc1ccc(/C=N/NC(=O)c2ccncc2)cc1OC | -21.4% |  |
| NCCNc1cccc2ccccc12 | -17.3% |  |
| O=[N+]([O-])c1cccc(S(=O)(=O)NCCNS(=O)(=O)c2cccc([N+](=O)[O-])c2)c1 | -16.8% |  |
| CC(C)NCC(O)c1ccc2ccccc2c1 (stereo not given) | -5.89% |  |

| SMILES | activity, negative = cell killing | Potency |
| --- | --- | --- |
| C[C@@H](O)[C@H]1C(=O)N2C(C(=O)O)=C([C@H]3CCCO3)S[C@H]12 | -8.55% |  |
| CN(C)CCC[C@@]1(c2ccc(F)cc2)OCc2cc(C#N)ccc21 | -7.59% |  |
| CC(=C(CCOC(=O)C(C)C)SSC(CCOC(=O)C(C)C)=C(C)N(C=O)Cc1cnc(C)nc1N)N(C=O)Cc1cnc(C)nc1N | 1.52% |  |
| CCOc1cc(OCC)c(C(=O)CCC(=O)O)cc1OCC | -9.86% |  |
| O=S(=O)(O)c1ccc(O)cc1 | -9.51% |  |
| Cc1cc(-c2ccccc2)nnc1NCCN1CCOCC1 | -28.8% |  |
| NC(N)=NN=C(/C=C/c1ccc([N+](=O)[O-])o1)/C=C/c1ccc([N+](=O)[O-])o1 |  | 22.4 µM (active) |
| Cn1c(=O)c2[nH]c(Br)nc2n(C)c1=O | -10.1% |  |
| COc1cc(C)nc(-n2nc(C)cc2OC)n1 | -4.56% [at 21.2 µM] |  |
| OC[C@H]1O[C@@H]2O[C@H]3[C@H](O)[C@@H](O)[C@@H](O[C@H]4[C@H](O)[C@@H](O)[C@@H](O[C@H]5[C@H](O)[C@@H](O)[C@@H](O[C@H]6[C@H](O)[C@@H](O)[C@@H](O[C@H]7[C@H](O)[C@@H](O)[C@@H](O[C@H]8[C@H](O)[C@@H](O)[C@@H](O[C@H]1[C@H](O)[C@H]2O)O[C@@H]8CO)O[C@@H]7CO)O[C@@H]6CO)O[C@@H]5CO)O[C@@H]4CO)O[C@@H]3CO | -6.12% |  |
| Nc1ccc(S(=O)(=O)NCc2ccccc2)cc1 | -17.7% |  |
| CCCCOC(=O)CC(CC(=O)OCCCC)(OC(C)=O)C(=O)OCCCC | -18% |  |
| CCCN(CCc1cccs1)[C@H]1CCc2c(O)cccc2C1 | -27% |  |
| O=C(Nc1ccccc1)OCC(CN1CCCCC1)OC(=O)Nc1ccccc1 (stereo not given) | -19% [at 21.2 µM] |  |
| CCN(CC)CCOC(=O)C(Cc1cccc2ccccc12)CC1CCCO1 (stereo not given) | -12.3% [at 21.2 µM] |  |
| CCCCCCCCNC(C)C(O)c1ccc(SC(C)C)cc1 (stereo not given) |  | 22.4 µM (active) |
| Cc1cc(NS(=O)(=O)c2ccc(N)cc2)nc(C)n1 | -13.1% |  |
| C=C1c2cccc(O)c2C(O)=C2C(=O)[C@]3(O)C(O)=C(C(N)=O)C(=O)[C@@H](N(C)C)[C@@H]3[C@@H](O)[C@H]12 | -21.5% [at 21.2 µM] |  |
| CCCCCCCCCCCCCCCCO | -15.7% |  |
| CCCCCCCCCCCCCCCC(=O)O | -21.8% |  |
